Measurements reported in PubChem BioAssay (Tox21).
Results filed as inconclusive are left out. A number with no mark means an inactive call. Calls of active or inactive are those of the source. Unless noted, calls come from the whole dose curve; as a rule, active = well fitted curve in the direction sought with a large enough effect in the repeat runs; inconclusive = weak or mixed curves; inactive = no such curve, though single readings can be large; an effect the other way counts as inactive or inconclusive.

Target: Nuclear receptor subfamily 1 group I member 3 (Homo sapiens) (UniProt Q14994)
Experiment: qHTS assay to identify small molecule antagonists of the constitutive androstane receptor (CAR) signaling pathway (AID 1224838);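 note: HepG2 cells stably expressing hCAR with CYP2B6 luciferase reporter stimulated by CITCO; nearly all actives have a fitted effect of over 40% in size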
Conditions: HepG2-CYP2B6-hCAR luciferase, CITCO-stimulated, 24 h; series mostly up to 92.4 µM; activity, negative = inhibition: at the top concentration
Outline: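 Reporter luminescence was quantified after 24 h exposure of hCAR/CYP2B6-2.2kb double-stable HepG2 cells to compounds at 15 concentrations in the presence of 50 nM CITCO final.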
% is set by controls: 0 for no effect and ±100 for the full control effect.

Nuclear receptor subfamily 1 group I member 3 (Homo sapiens), sequence (Q14994 whole entry, looked up): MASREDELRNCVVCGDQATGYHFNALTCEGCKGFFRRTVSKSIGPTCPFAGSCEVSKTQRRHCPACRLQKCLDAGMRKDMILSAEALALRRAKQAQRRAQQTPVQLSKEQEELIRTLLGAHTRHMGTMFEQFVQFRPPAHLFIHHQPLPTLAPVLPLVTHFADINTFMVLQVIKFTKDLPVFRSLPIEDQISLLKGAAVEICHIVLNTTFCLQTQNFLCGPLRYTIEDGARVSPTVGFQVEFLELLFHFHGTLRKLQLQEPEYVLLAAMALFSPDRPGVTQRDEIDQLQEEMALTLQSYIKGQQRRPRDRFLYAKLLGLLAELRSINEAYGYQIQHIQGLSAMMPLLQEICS

Compound	activity, negative = inhibition
Oc1c(I)cc(I)c2cccnc12	98.6% [at 42.5 µM]
CCC1NC(=O)c2cc(S(N)(=O)=O)c(Cl)cc2N1 (centres undefined)	10% [at 42.5 µM]
O=C1c2ccccc2C(=O)c2c(O)c(O)cc(O)c21	137%
CCCCN(CCCC)C(C(N)=O)c1ccc(OC)cc1 (centres undefined)	-0.0606% [at 42.5 µM]
Oc1cccc(Nc2ccccc2)c1	147%
O=C(/C=C/c1ccccc1)OCCc1ccccc1	169%

Target: Nuclear receptor subfamily 1 group I member 3 (Homo sapiens) (UniProt Q14994)
Experiment: qHTS assay to identify small molecule agonists of the constitutive androstane receptor (CAR) signaling pathway (AID 1224839); note: nearly all actives have a fitted effect of over 15% in size; note: potency is the fitted concentration of half-maximal effect;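 for activation: HepG2 cells stably carrying human CAR and a CYP2B6 luciferase reporter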
Conditions: HepG2 hCAR CYP2B6-luciferase, agonist mode, 24 h; series mostly up to 92.4 µM; activation: at the top concentration
Outline: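 Compounds tested at 15 concentrations on HepG2 cells stably harbouring hCAR and CYP2B6-2.2kb reporter constructs, co-treated with PK11195 (0.75 uM final), 24 h at 37 C; luminescent reporter signal quantified.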

Compound	activation	Potency
C=C(C)[C@@H]1CCC2=CCC[C@@H](C)[C@]2(C)C1	1.75%	–
CN1CCCC(n2nc(Cc3ccc(Cl)cc3)c3ccccc3c2=O)CC1 (centres undefined)	-5.32% [at 42.5 µM]	–
CCC=CC#N	-1.07%	–
CC1CC(C)C(=O)C1=O (centres undefined)	-2.23%	–
C1COC1	-0.243%	–
CCCCCCC(C)(C)C(=O)O	1.48%	–
Cc1cccc(N(C)C(=S)Oc2ccc3c(c2)CCC3)c1	–	23.7 µM (active)
CCOC(C)=O	-0.892%	–
CCCCC(CC)COP(=O)(O)O (centres undefined)	-0.774%	–
CC(CCC(=O)O)C(=O)O (centres undefined)	-0.205%	–
CCC(C)COC(=O)CC(C)C (centres undefined)	-2.55%	–
Cc1ccco1	-0.23%	–
C[C@@H]1CN(CCCn2c3ccccc3c3ccccc32)C[C@H](C)N1	–	2.11 µM (active)
Nc1nnc(-c2ccc([N+](=O)[O-])o2)o1	-26.3%	–
N#[N+]c1ccc2c(S(=O)(=O)[O-])cccc2c1O	-1.48%	–
Cc1cc(O)c(C)c(C)c1O	5.77% [at 42.5 µM]	–
CC(=O)OCC(=O)NCCCOc1cccc(CN2CCCCC2)c1	-1.36% [at 42.5 µM]	–
CC(=O)Nc1ccc(C)cc1C	1.61%	–
COC(=O)c1nc(Cl)c(Cl)nc1N	-13.8% [at 42.5 µM]	–
CCCCCC[C@@H](O)C/C=C\CCCCCCCC(=O)O	-0.447%	–
NCCNCCO	0.258%	–
Cc1ccc2c(Br)cc(Br)c(O)c2n1	0.677% [at 42.5 µM]	–
O=C(O)C[C@H](NC(=O)OCc1ccccc1)C(=O)O	-0.293%	–
O=C(Nc1cccc2c(=O)cc(-c3nn[nH]n3)oc12)c1ccc(OCCCCc2ccccc2)cc1	1.52% [at 42.5 µM]	–
Cc1ccc(C(C)(C)O)cc1	-2.89%	–

Tested on: not listed separately
Experiment: qHTS assay to identify small molecule antagonists of the estrogen related receptor signaling pathway with the pleiotropic PPARgamma coactivator (PGC) from Tox21 10K library - cell viability counter screen (AID 1224840; active = well fitted cell-killing curve with a large enough effect in the repeat runs, not every such curve was filed as active; note: nearly all actives have a fitted effect of over 40% in size; note: potency is the fitted concentration of half-maximal effect)
Conditions: PGC/ERR reporter cells viability, CellTiter-Fluor, 17.5 h; series mostly up to 92.4 µM; viability change, negative = cytotoxic: at the top concentration
Outline: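 Here the PGC/ERR cells serve as a cytotoxicity control: they are exposed to compounds for 17.5 hours at 37 C, and live-cell signal is quantified using CellTiter-Fluor fluorescence.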

Compound	viability change, negative = cytotoxic	Potency
C=C(C)[C@@H]1CCC2=CCC[C@@H](C)[C@]2(C)C1	-0.437%	–
Oc1c(I)cc(I)c2cccnc12	-9.32% [at 42.5 µM]	–
CN1CCCC(n2nc(Cc3ccc(Cl)cc3)c3ccccc3c2=O)CC1 (centres undefined)	-29.3% [at 42.5 µM]	–
CCC1NC(=O)c2cc(S(N)(=O)=O)c(Cl)cc2N1 (centres undefined)	-13.6% [at 42.5 µM]	–
CCC=CC#N	0.782%	–
CC1CC(C)C(=O)C1=O (centres undefined)	8.57%	–
C1COC1	2.66%	–
CCCCCCC(C)(C)C(=O)O	4.68%	–
Cc1cccc(N(C)C(=S)Oc2ccc3c(c2)CCC3)c1	-6.79% [at 42.5 µM]	–
CC1CC(OC(=O)C(O)c2ccccc2)CC(C)(C)N1C (centres undefined)	3.31% [at 42.5 µM]	–
CC(CCC(=O)O)C(=O)O (centres undefined)	0.67%	–
Cc1ccco1	1.68%	–
CCCCCC[C@@H](O)C/C=C\CCCCCCCC(=O)OCC(O)CO (some centres undefined)	-7.26%	–
CCOC(=O)/C=C/C(=O)OCC	-2.09%	–
C[C@@H]1CN(CCCn2c3ccccc3c3ccccc32)C[C@H](C)N1	–	26.6 µM (active)
O=c1[nH]c2ccc(Cl)cc2o1	0.773%	–
O=C1Cc2cc(Cl)ccc2N1	-5.05% [at 42.5 µM]	–
CCC(C)COC(C)=O (centres undefined)	6.71%	–
N#[N+]c1ccc2c(S(=O)(=O)[O-])cccc2c1O	-18.1%	–
Oc1cccc(Nc2ccccc2)c1	-9.76%	–
CC(=O)OCC(=O)NCCCOc1cccc(CN2CCCCC2)c1	22.3% [at 42.5 µM]	–
CC(=O)Nc1ccc(C)cc1C	8.95%	–
CCCCCC[C@@H](O)C/C=C\CCCCCCCC(=O)O	-2.39%	–
NCCNCCO	4.95%	–
CCOC(=O)c1ccc(I)cc1	-0.22%	–
CC(=O)c1ccc([N+](=O)[O-])cc1	-0.0079%	–
CC[N+](CC)(CCNC(=O)C(=O)NCC[N+](CC)(CC)Cc1ccccc1Cl)Cc1ccccc1Cl	1.28% [at 42.5 µM]	–
Cc1ccc(C(C)(C)O)cc1	9.79%	–
